# Measurements published in PubChem BioAssay.
# The source made the active and inactive calls.
# Legend:
# [1] = binders of probe aFSTL3 on microarray, primary screen, stem cell growth factor project, biochemical, small-molecule microarray, fluorescence 635/667 (AID 1064); conditions: higher = more signal;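 further: measures binding of the biotinylated anti-FSTL3 antibody to printed compounds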
# [2] = binders from COS7 lysate, DM2A8 probe, primary screen, torsin A project, cell lysate, small-molecule microarray, fluorescence 635/667 (AID 1065); conditions: higher = more signal, COS7 lysate expressing mutant human TOR1A
# [3] = binders of probe aFGF2 on microarray, primary screen, stem cell growth factor project, biochemical, small-molecule microarray, fluorescence 635/667 (AID 1067); conditions: higher = more signal;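 further: measures binding of biotinylated aFGF2 protein to printed compounds on slides; z-score merges feature fluorescence and signal-to-noise across triplicate slides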
# [4] = binders of probe aFGF10 on microarray, primary screen, stem cell growth factor project, biochemical, small-molecule microarray, fluorescence 635/667 (AID 1071); conditions: higher = more signal;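 further: score merges 667 nm spot intensity and signal to noise from triplicate slides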
# [5] = target: Neurogenic locus notch homolog protein 2 (Homo sapiens) (UniProt Q04721); assay: Notch2 binders on small-molecule microarrays, primary screen, biochemical, small-molecule microarray, 635 nm fluorescence, stem cell growth factors (AID 1073); conditions: Notch2 binding, higher = more signal
# [6] = target: Pro-neuregulin-1, membrane-bound isoform (Homo sapiens) (UniProt Q02297); assay: NRG1 binders on small-molecule microarrays, primary screen, psychiatric disease protein project, biochemical, small-molecule microarray, fluorescence 635/667 (AID 1075); conditions: NRG1 binding, 635 nm fluorescence, higher = more signal;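 further: score combines 667 nm spot fluorescence with signal to noise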
# Pro-neuregulin-1, membrane-bound isoform (Homo sapiens), sequence (Q02297 whole entry, looked up, the tested form may be a part, canonical isoform): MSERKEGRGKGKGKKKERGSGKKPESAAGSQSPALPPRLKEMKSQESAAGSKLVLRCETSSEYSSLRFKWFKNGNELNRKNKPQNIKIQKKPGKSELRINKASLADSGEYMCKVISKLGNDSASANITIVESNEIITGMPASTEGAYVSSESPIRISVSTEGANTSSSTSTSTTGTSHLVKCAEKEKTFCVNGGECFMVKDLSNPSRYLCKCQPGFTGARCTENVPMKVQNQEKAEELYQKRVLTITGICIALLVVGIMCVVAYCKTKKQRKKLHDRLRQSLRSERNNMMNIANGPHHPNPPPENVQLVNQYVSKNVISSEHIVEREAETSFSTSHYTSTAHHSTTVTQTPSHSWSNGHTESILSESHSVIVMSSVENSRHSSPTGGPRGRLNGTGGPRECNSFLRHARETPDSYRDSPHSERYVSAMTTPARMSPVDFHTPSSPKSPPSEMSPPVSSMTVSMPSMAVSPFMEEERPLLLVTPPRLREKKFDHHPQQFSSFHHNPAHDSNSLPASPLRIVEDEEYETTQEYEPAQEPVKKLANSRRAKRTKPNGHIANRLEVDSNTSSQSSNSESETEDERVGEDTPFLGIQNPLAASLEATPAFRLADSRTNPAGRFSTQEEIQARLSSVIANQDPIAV
# [7] = system: Neuregulin-1 EGF-like domain; assay: binders of neuregulin-1 EGF-like domain, primary screen, biochemical, small-molecule microarray, 635 nm fluorescence (AID 1081); conditions: small-molecule microarray binding, higher = more signal;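 further: binding of the protein to compounds printed on small-molecule microarray slides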
# [8] = FRG1 promoter luciferase signal modulators, primary screen, FRG1 inhibition for FSHD, cell-based, C2C12 myotubes, firefly/Renilla luciferase, luminescence (AID 1084); conditions: higher = more signal, called active from +8 up or from −8 down
# [9] = binders of probe aFST on microarray, primary screen, stem cell growth factor project, biochemical, small-molecule microarray, fluorescence 635/667 (AID 1086); conditions: higher = more signal;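 further: score merges 667 nm fluorescence with signal-to-noise of each printed compound spot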
# [10] = binders of probe aHhip on microarray, primary screen, stem cell growth factor project, biochemical, small-molecule microarray, fluorescence 635/667 (AID 1087); conditions: higher = more signal;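 further: score merges spot fluorescence at 667nm with spot signal to noise ratio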
# [11] = system: PRMT1 (protein arginine N-methyltransferase 1); assay: PRMT1 binders on small-molecule microarrays, primary screen, biochemical, small-molecule microarray, 635 nm fluorescence (AID 1088); conditions: small-molecule microarray binding, higher = more signal;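 further: binding of Prmt1 protein to compounds spotted on small-molecule microarray slides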
# [12] = yeast growth modulation, basal conditions, primary screen, YJM789 clinical isolate, OD600, 24 h (AID 1089);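 further: growth of clinical yeast isolate S. cerevisiae YJM 789 seeded 1000 cells per well; test concentration not given here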; conditions: S. cerevisiae YJM789 growth, higher = more signal, called active from +8 up or from −8 down
# [13] = fission yeast growth modulation, primary screen, strain 972, OD600, 24 h, no modulator (AID 1090);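 further: basal condition with compound alone and no growth modifier present; test concentration not given here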; conditions: S. pombe 972 growth, higher = more signal, called active from +8 up or from −8 down
# [14] = S. cerevisiae growth modulation with rapamycin, primary screen, strain BY4716, OD600, 96 h (AID 1091); conditions: higher = more signal, called active from +8 up or from −8 down; further: test concentration not given here
# [15] = target: Torsin-1A-interacting protein 2 (Homo sapiens) (UniProt Q8NFQ8); assay: LULL1 binders on small-molecule microarray, primary screen, cell lysate, human LULL1 lysate, 635/667 nm fluorescence (AID 1092); conditions: hLULL1 lysate binding, 635 nm fluorescence, higher = more signal;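 further: probe is lysate of COS7 cells overexpressing human LULL1; score merges per-feature 667 nm fluorescence with signal-to-noise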
# Torsin-1A-interacting protein 2 (Homo sapiens), sequence (Q8NFQ8 whole entry, looked up): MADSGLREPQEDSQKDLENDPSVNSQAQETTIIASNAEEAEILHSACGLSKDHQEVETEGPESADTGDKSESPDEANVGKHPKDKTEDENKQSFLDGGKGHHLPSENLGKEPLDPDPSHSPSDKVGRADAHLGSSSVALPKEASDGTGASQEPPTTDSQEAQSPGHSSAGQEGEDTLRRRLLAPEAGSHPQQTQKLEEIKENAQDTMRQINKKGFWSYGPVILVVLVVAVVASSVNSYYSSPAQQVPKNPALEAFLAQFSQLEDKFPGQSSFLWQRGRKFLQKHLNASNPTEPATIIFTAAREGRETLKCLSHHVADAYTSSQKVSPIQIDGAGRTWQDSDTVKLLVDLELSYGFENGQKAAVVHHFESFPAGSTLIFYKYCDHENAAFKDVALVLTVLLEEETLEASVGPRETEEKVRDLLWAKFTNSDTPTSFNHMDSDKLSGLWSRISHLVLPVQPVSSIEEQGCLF
# [16] = E. coli growth modulation, two-sided OD650, primary screen, E. coli filamentation project, strain DRC41, 24 h (AID 1093); conditions: OD650, 24 h, higher = more signal, called active from +8 up or from −8 down;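 further: MC1000 strain lacking acrAB efflux and sulA so SOS filamentation is blocked; test concentration not given here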
# [17] = small-molecule microarray binders of probe aLefty2, primary screen, biochemical, biotinylated probe, 635/667 nm fluorescence (AID 1094); conditions: higher = more signal;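 further: score merges spot fluorescence near 667 nm with spot signal-to-noise ratio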
# [18] = system: Noggin (protein binding on small-molecule microarray); assay: Noggin binders on small-molecule microarray, primary screen, biochemical, 635/667 nm fluorescence (AID 1095); conditions: 635 nm fluorescence, higher = more signal;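 further: score merges 667 nm feature fluorescence with signal to noise over triplicate slides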
# [19] = target: Neurogenic locus notch homolog protein 3 (Homo sapiens) (UniProt Q9UM47); assay: NOTCH3 binders on small-molecule microarray, primary screen, biochemical, 635/667 nm fluorescence (AID 1096); conditions: NOTCH3 binding, 635 nm fluorescence, higher = more signal
# Neurogenic locus notch homolog protein 3 (Homo sapiens), sequence (Q9UM47 whole entry, looked up): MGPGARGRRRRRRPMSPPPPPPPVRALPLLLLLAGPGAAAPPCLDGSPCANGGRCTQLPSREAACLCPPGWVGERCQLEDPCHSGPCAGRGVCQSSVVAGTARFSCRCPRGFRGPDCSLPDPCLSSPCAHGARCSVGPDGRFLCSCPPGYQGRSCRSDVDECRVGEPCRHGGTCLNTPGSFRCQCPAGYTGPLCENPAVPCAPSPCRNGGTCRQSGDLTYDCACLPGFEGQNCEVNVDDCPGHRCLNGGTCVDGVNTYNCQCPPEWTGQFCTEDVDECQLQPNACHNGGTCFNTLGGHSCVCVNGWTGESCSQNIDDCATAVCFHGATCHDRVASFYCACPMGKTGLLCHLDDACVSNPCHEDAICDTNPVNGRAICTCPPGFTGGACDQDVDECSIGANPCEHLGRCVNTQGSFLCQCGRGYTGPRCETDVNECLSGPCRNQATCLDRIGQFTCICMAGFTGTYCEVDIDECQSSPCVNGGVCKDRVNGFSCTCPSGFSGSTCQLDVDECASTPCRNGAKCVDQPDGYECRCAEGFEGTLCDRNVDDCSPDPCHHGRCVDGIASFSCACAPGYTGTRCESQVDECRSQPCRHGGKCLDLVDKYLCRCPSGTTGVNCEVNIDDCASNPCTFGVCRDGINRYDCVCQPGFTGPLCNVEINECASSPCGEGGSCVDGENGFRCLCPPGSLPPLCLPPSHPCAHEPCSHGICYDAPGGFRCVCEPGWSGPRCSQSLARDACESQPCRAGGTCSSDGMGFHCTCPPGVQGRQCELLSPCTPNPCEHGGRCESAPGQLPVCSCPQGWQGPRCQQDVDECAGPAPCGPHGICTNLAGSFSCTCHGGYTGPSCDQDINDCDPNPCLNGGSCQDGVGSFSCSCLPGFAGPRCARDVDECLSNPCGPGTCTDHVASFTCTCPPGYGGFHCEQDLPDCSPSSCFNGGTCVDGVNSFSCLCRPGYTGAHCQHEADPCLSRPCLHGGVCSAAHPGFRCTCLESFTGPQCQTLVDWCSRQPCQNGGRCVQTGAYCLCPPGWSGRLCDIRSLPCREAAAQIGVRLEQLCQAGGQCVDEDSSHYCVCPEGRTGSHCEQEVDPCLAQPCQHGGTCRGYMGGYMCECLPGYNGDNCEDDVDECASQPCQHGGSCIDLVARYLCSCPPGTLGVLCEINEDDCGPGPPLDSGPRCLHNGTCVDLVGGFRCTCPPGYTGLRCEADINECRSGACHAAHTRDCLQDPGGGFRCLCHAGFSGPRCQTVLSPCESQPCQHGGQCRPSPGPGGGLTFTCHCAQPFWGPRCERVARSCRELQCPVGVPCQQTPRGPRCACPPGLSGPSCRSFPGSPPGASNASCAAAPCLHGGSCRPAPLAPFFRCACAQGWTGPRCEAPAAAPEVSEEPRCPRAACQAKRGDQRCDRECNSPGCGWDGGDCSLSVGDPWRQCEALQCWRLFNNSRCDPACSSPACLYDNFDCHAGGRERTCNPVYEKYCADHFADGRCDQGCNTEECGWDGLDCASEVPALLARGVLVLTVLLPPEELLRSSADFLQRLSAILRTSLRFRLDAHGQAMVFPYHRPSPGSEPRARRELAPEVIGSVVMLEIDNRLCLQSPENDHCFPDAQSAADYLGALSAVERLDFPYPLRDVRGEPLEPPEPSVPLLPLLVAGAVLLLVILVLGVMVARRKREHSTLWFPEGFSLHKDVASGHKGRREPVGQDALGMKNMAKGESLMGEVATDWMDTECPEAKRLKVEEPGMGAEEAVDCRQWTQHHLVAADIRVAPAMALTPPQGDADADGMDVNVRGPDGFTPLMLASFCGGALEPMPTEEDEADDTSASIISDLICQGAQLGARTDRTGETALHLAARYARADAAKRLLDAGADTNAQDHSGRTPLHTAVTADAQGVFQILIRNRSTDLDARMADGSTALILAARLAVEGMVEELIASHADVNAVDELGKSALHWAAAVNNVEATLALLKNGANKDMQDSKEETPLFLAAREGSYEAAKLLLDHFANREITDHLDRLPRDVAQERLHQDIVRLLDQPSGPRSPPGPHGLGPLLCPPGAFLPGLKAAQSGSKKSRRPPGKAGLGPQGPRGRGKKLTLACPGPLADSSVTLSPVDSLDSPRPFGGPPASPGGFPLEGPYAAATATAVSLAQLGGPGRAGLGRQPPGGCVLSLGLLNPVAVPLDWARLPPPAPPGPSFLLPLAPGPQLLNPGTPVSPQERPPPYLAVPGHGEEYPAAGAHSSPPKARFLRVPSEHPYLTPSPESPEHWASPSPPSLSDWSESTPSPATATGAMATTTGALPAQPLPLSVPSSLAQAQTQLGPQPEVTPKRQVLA
# [20] = small-molecule microarray binders of probe aEGFR, primary screen, biochemical, biotinylated probe, 635/667 nm fluorescence (AID 1097); conditions: higher = more signal;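 further: probe is a biotinylated anti-EGFR antibody binding compounds printed on slides; score combines fluorescence near 667 nm and signal to noise of each spot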
Structure (SMILES),composite z-score [1],composite z-score [2],composite z-score [3],composite z-score [4],composite z-score [5],composite z-score [6],composite z-score [7],z-score [8],composite z-score [9],composite z-score [10],composite z-score [11],z-score [12],z-score [13],z-score [14],composite z-score [15],z-score [16],composite z-score [17],composite z-score [18],composite z-score [19],composite z-score [20]
CCOC(=O)C[C@H]1[C@H](OC(=O)Cc2ccc3c(c2)OCO3)[C@@H](NC(=O)c2ccc3ccccc3c2)c2cc(OCCCO)ccc2N1C(=O)c1ccccc1,-0.397,0.0993,-0.14,0.284,0.642,0.376,1.13,0.12 (inactive),0.254,0.0373,0.745,-0.0607 (inactive),0.175 (inactive),0.954 (inactive),1.69,1.35 (inactive),-0.0961,0.329,0.742,-0.0225
O=C1OCC=C[C@H]2OC34C=CCN(CCN5CCOCC5)C(=O)[C@H]3N(CCCO)C(=O)[C@@H]4[C@@H]12 (stereo not given in full),-0.206,-0.426,-0.139,-0.02,-0.146,-0.125,0.59,1.78 (inactive),-0.382,-0.0003,-0.102,0.0736 (inactive),-0.454 (inactive),0.238 (inactive),0.477,0.681 (inactive),-0.208,0.219,0.314,-0.128
O=C1c2ccccc2[C@@]2(Cc3ccccc3N(CC(F)(F)F)C2=O)[C@H](c2ccc(CO)cc2)N1Cc1ccccc1Cl,-0.351,-0.112,-0.147,-0.0091,0.0933,-0.0415,0.222,-0.163 (inactive),-0.121,-0.226,1.22,-0.146 (inactive),-0.172 (inactive),-1.62 (inactive),-0.0577,0.0194 (inactive),-0.159,0.476,-0.0169,-0.118
Cc1ccc(S[C@]2(C(=O)NC3CC3)CC(=O)N(C3Cc4ccccc4C3)[C@@H]2c2ccc(CO)cc2)cc1,0.631,-0.233,0.11,-0.563,-0.363,1.08,0.836,-2.83 (inactive),-0.175,-0.134,1.38,-2.31 (inactive),-0.945 (inactive),-1.13 (inactive),3.08,2.12 (inactive),-0.0533,-0.878,0.19,-0.221
CN1C(=O)C2C=CC(C(O)c3cccs3)N(Nc3ccccc3)C2C1=O (stereo not given),0.0812,0.552,-0.0628,0.415,0.94,1.22,1.4,-0.263 (inactive),0.388,0.261,0.881,0.442 (inactive),0.917 (inactive),0.662 (inactive),3.24,-1.32 (inactive),0.139,0.395,0.826,-0.0111
CN1C(=O)C2C=CC(C(O)c3ccc(I)cc3)N(N3CCCCC3)C2C1=O (stereo not given),0.151,0.235,0.0671,1.09,1.71,1.73,1.27,1.14 (inactive),1.4,-0.0346,1.55,0.276 (inactive),-1.13 (inactive),-0.0412 (inactive),3.36,-1.74 (inactive),0.583,0.282,1.04,0.0747
CCCC#C[Si](O[C@H](CC)c1cn([C@H](CO)Cc2ccccc2)nn1)(C(C)C)C(C)C,-0.503,0.236,-0.0856,0.449,0.769,0.471,0.988,0.889 (inactive),-0.0393,-0.0003,0.869,-0.843 (inactive),-10.7 (active),-2.6 (inactive),1.48,0.858 (inactive),0.0166,0.681,0.584,-0.0563
[N-]=[N+]=Nc1ccccc1C[C@@]1(C(=O)NCCN2CCOCC2)N=C(c2ccc(OCCCO)cc2)O[C@@H]1c1ccccc1,0.234,0.205,0.146,0.409,1.59,1.6,1.24,-1.23 (inactive),1.01,-0.286,1.55,-2.58 (inactive),-4.77 (inactive),-1.77 (inactive),3.27,1.26 (inactive),-0.0673,0.748,1.08,0.0371
CCCC[C@@H]1C[C@H]1[C@@H](NC(=O)c1ccco1)c1ccc(Cl)cc1,0.159,0.308,0.0296,0.0982,1.22,1.01,1.05,-1.51 (inactive),0.829,0.0274,0.44,0.622 (inactive),0.362 (inactive),0.384 (inactive),2.89,-0.815 (inactive),0.164,-0.576,0.889,0.0271
C=C(CCCC)/C(=C/C[C@@H](OC(C)=O)c1ccccc1OCCO)c1cnc2ccccc2c1,0.0298,1.08,-0.0633,-0.036,0.13,0.967,0.95,-0.983 (inactive),0.0983,0.176,1.3,0.182 (inactive),-0.727 (inactive),0.0058 (inactive),1.1,0.468 (inactive),-0.0208,0.61,0.513,-0.0675
COc1ccc(CCN2C(=O)[C@@]3(Cc4ccccc42)c2ccccc2C(=O)N(Cc2ccccc2C(F)(F)F)[C@H]3c2ccc(CO)cc2)cc1,-0.402,-0.0678,-0.128,-0.106,-0.112,-0.112,0.791,0.453 (inactive),-0.256,-0.0994,0.67,0.276 (inactive),-0.414 (inactive),-1.68 (inactive),0.568,-2.33 (inactive),0.0077,0.451,-0.39,-0.276
C=CCOC(=O)[C@H]1[C@@H]2C(=O)O[C@@H](c3ccccc3)[C@@H](c3ccccc3)N2[C@@H](c2ccc(OCCOC(=O)[C@H]3C[C@H]4C(=O)N5CCC[C@H]5C(=O)N4[C@H]3c3ccc(O)cc3)cc2)[C@]12C(=O)Nc1ccc(I)cc12,2.15,2.13,0.555,0.791,1.71,2.72,1.44,-0.269 (inactive),2.72,2.39,1.53,-0.324 (inactive),-1.65 (inactive),0.0891 (inactive),3.64,1.07 (inactive),1.46,2,1.05,0.993
COc1ccc(C(=O)Nc2ccc(CN3C(=O)[C@@]4(O[C@@H](CCn5cc([C@H](O)c6ccccc6)nn5)[C@H]([Si](C)(C)c5ccc(OC)cc5)[C@H]4C)c4ccccc43)cc2)cc1,-0.197,0.315,0.484,-0.164,-0.244,0.258,1.05,-2.48 (inactive),0.217,-0.0391,1.46,0.188 (inactive),-0.807 (inactive),1.66 (inactive),1.11,-0.351 (inactive),-0.136,0.323,0.378,-0.134
COC(=O)[C@@]1(Cc2ccc(OC)cc2)[C@H]2c3cc(C(=O)N(C)C)n(Cc4cccc5ccccc45)c3C[C@H]2CN1C(=O)c1ccccc1,-0.193,1.16,0.118,1.15,1.27,1.79,1.36,0.189 (inactive),1.33,0.534,0.219,-0.386 (inactive),0.514 (inactive),1.46 (inactive),2.78,-0.223 (inactive),1.07,0.841,0.481,0.92
CO[C@H]1O[C@H](CO)[C@@H](OC(=O)Nc2ccc(Br)cc2)[C@H](OC(=O)c2cc3ccccc3[nH]2)[C@H]1OC(=O)c1cc2ccccc2[nH]1,-0.31,1.05,-0.11,0.724,0.606,0.844,1.07,-0.483 (inactive),0.237,-0.0253,1.39,-1.96 (inactive),-1.59 (inactive),-0.654 (inactive),2.48,2.05 (inactive),0.0166,0.514,0.944,0.0686
CCOC(=O)C[C@H]1[C@H](OC(=O)c2cc3ccccc3oc2=O)[C@@H](NC(=O)Cc2ccc(OC)cc2)c2cc(OCCCO)ccc2N1C(=O)c1ccccc1,-0.356,0.41,-0.076,0.379,0.359,0.199,0.385,1.57 (inactive),0.164,-0.199,0.242,-0.0987 (inactive),-0.507 (inactive),0.279 (inactive),1.08,0.201 (inactive),-0.139,0.558,0.0769,-0.0174
CCCCC=C[C@@H](NC(=O)Oc1cccc(C(F)(F)F)c1)c1ccccc1,1.56,0.974,0.84,1.03,1.55,1.47,1.11,-3.84 (inactive),2.02,2.27,0.745,1.06 (inactive),0.0148 (inactive),1.01 (inactive),0.277,-2.21 (inactive),0.839,-0.0732,1.08,0.4
COCCOC(=O)N1C(=O)[C@@]2(c3cc(C#CCNC(N)=O)ccc31)[C@H](C(=O)NC[C@H](O)c1ccccc1)[C@H]1C(=O)O[C@H](c3ccccc3)[C@H](c3ccccc3)N1[C@@H]2c1ccccc1OCCO,-0.12,0.294,-0.0899,0.745,1.11,0.891,1.09,-0.864 (inactive),-0.177,-0.113,1.55,1.56 (inactive),1.11 (inactive),3.45 (inactive),2.6,-0.124 (inactive),-0.0644,1.72,0.98,-0.118
O=C1OCCC=C[C@H]2OC34C=CCN(CCN5CCOCC5)C(=O)[C@H]3N(CCCCCCO)C(=O)[C@@H]4C12 (stereo not given in full),-0.174,-0.352,-0.147,0.0933,-0.849,-0.0296,0.988,-0.263 (inactive),-0.235,-0.169,0.358,0.807 (inactive),-1 (inactive),0.201 (inactive),0.562,0.15 (inactive),-0.294,-0.627,-0.017,-0.251
